According to PubChem BioAssay:
Unmarked numbers belong to inactive results. How the calls were made is not given here.

target: Pantothenate synthetase (Mycobacterium tuberculosis (strain ATCC 25618 / H37Rv)) (UniProt P9WIL5); assay: Recombinant Mtb pantothenate synthetase (PanC) inhibitors, coupled enzyme, confirmatory (AID 375); settings: coupled enzyme assay; at 10 µM, stronger effect = higher value;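 further: 0% = full reaction with vehicle and 100% = no enzyme background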
Sequence (P9WIL5 whole entry, looked up): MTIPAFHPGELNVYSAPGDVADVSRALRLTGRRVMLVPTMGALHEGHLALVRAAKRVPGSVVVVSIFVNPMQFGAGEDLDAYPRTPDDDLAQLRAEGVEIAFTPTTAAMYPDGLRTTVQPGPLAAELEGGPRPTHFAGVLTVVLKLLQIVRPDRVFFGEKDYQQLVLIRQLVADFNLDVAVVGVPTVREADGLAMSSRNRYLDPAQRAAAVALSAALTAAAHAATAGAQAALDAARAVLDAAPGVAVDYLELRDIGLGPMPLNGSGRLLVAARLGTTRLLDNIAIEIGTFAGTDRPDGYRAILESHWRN

In order of falling inhibition:
1. O=C(COC(=O)c1cc(S(=O)(=O)N2CCOCC2)ccc1O)NCC1CCCO1 (stereo not given)  15%
2. CC(C)(C)n1cnc2cc(NS(=O)(=O)c3ccc(Br)cc3)ccc21  7%
3. CCOC(=O)C1CCN(C(=O)Nc2ccc3snnc3c2)CC1  6%
4. CCn1nnnc1NCc1cccn1C  5%
5. CC(=O)Nc1ccc(OCC(O)Cn2nc(C)nc2C)cc1 (stereo not given)  4%
6. CN(C(=O)c1ccc2c(=O)n3c(nc2c1)CCCCC3)c1ccccc1  4%
7. CCc1[nH]nc2c1C(c1ccncc1)C(C#N)=C(N)O2 (stereo not given)  4%
8. O=C(O)C1CCCN1S(=O)(=O)c1ccc2ccccc2c1 (stereo not given)  3%
9. CCOC(=O)C1CCN(C(C)=C2C(=O)c3ccccc3C2=O)CC1  2%
10. CCOC(=O)c1csc(NC(=O)C2CCCCC2)n1  2%
11. Nc1cc(=O)[nH]c(SCC(=O)Nc2ccc(Br)cc2)n1  2%
12. O=C(Nc1cnn(Cc2ccc(F)cc2)c1)c1cnccn1  2%
13. COc1nc(N2CCOCC2)nc(-n2cccc2)n1  2%
14. O=C1NC(Cc2c[nH]c3ccccc23)C(=O)N1CCOc1ccccc1 (stereo not given)  2%
15. CCCCN(C)Cc1c(O)ccc2c(-c3ccccc3)cc(=O)oc12  1%
16. O=C(NCC1CCCO1)c1ccccc1-c1nc(-c2ccc(Cl)cc2)no1 (stereo not given)  1%
17. COc1ccc(N2CC(C(=O)Nc3ccc(F)cc3F)CC2=O)cc1 (stereo not given)  1%
18. CC(=O)OCC(=O)[C@@]1(O)CC[C@H]2[C@@H]3CCC4=CC(=O)CC[C@]4(C)[C@H]3C(=O)C[C@@]21C  0%
19. COc1ccc2c(c1)C(C)=CC(C)(C)N2C(=O)CSc1nnc(-c2ccc(C)cc2)o1  0%
20. CCN(Cc1ccccc1)C(c1ccncc1)c1nnnn1C(C)(C)C (stereo not given)  0%
21. Cc1cc(C)n(-c2nc(C)nc3sc4c(c23)CCC(C)C4)n1 (stereo not given)  0%
22. Cc1nc2ccc(Br)cn2c1NC(C)(C)C  0%
23. COc1ccc(C)cc1NC(=O)CN(Cc1nnc(-c2ccc(Cl)cc2)o1)C1CCCC1  0%
24. Cn1c(NC(=O)c2ccccc2NC(=O)C(C)(C)C)nc2ccccc21  0%
25. Cc1cc(C(=O)COC(=O)c2n[nH]c3ccccc23)c(C)n1C  0%
26. CCCCC(CC)CNC(=O)C1CCCN(S(=O)(=O)c2cnc[nH]2)C1 (stereo not given)  0%
27. Cc1ccc(S(=O)(=O)N[C@@H](C)C(=O)N2CCC(C(=O)N3CCC[C@H]3C(=O)O)CC2)cc1  0%
28. COCCSc1ccccc1C(=O)Nc1nncs1  0%
29. Cc1cc(C)cc(NS(=O)(=O)c2ccc3[nH]c(=O)[nH]c3c2)c1  0%
30. CC(C(=O)OCn1nnc2ccccc2c1=O)N1C(=O)c2ccccc2C1=O (stereo not given)  0%
31. CCOc1nc(-c2ccccc2O)nc2ccccc12  0%
32. COC(=O)C1(C(F)(F)F)N=C2Sc3ccccc3N2C(N2CCOCC2)=N1 (stereo not given)  0%
33. CC(=O)c1ccc(-n2nnnc2SCC(=O)N2CCc3ccccc3C2)cc1  0%
34. Nc1cc(CN2C(=O)c3ccccc3C2=O)cc(Cl)c1O  0%
35. CC(C)N(Cc1nc(-c2ccc(Cl)cc2)no1)C(=O)CN(C)S(=O)(=O)c1ccc(Cl)cc1  0%
36. O=S(=O)(NCC1CCCO1)c1ccc2c(c1)OCCO2 (stereo not given)  0%
37. CCCCn1c(NCCC)nc2c1c(=O)[nH]c(=O)n2C  0%
38. CCOC(=O)CSc1nnc([C@H](C)NC(=O)OC(C)(C)C)o1  0%
39. O=C(NC1CCCC1)C1CC1c1ccccc1 (stereo not given)  0%
40. Cc1cc(C(=O)CSc2nc3ccccc3n2CCC#N)c(C)n1Cc1cccs1  0%
